Assay outcomes as filed in PubChem.
Coupling enz = qHTS Assay for Inhibitors of Fructose-1,6-bisphosphate Aldolase from Giardia Lamblia: Coupling assay counterscreen; coupling enzyme system counterscreen, AmpLite Red fluorescence; activity change, negative = inhibition, % at 58.2 µM, hits read low; actives 0.67% (n = 290,000); AID 2472, 2010; in the data active = activity change below about -30%
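First, compound is pin-transferred into glyceraldehyde-3-phosphate coupling-enzyme reagent at 57.5 uM final and held 10 min at RT. Next, substrate, coupling system and AmpLite Red are added. After 20 min RT, fluorescence (525/598 nm) is read.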
PI4K2A inh = qHTS for small molecular inhibitors of PI4K2A; Phosphatidylinositol 4-kinase type 2-alpha (Homo sapiens), Q9BTU6; purified PI4K2A, ADP-Glo luminescence, 1 h; stronger effect = lower value; activity change, negative = inhibition, % at 76.9 µM; actives 0.13% (n = 420,000); AID 1346378, 2018; in the data active = activity change below about -50%; inconclusive = mostly about -30% to -49%;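 also: -100% = wells without enzyme as full effect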
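Compounds are screened against recombinant PI4K2A using PI as substrate and ATP, the latter dispensed at 300 microM. Reactions run one hour at ambient temperature before ADP-Glo detection; full inhibition defined by wells lacking enzyme.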
GALK inh = qHTS Assay for Inhibitors of Human Galactokinase (GALK) | Purified GALK, Kinase-Glo residual ATP luminescence | Potency, µM (doses to about 57.5 µM), without a hit: at the highest dose activity change, negative = inhibition, most hits filed as inhibitors | actives 0.007% (n = 270,000) | AID 1868, 2009; also: potency is read from the fitted curve at half-maximal effect
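5 nM enzyme, 35 uM ATP, 100 uM galactose, 20 mM HEPES pH8.0, 5 mM MgCl2; 1 h RT; residual ATP by Kinase-Glo Plus luminescence, qHTS format.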
USP1-UAF1 inh = Inhibitors of USP1/UAF1: Primary Screen; Ubiquitin carboxyl-terminal hydrolase 1 (Homo sapiens), O94782; recombinant USP1/UAF1, Ub-Rhodamine cleavage fluorescence; Potency, µM (highest dose often 57.1 µM), for inactives: at the top dose activity change, negative = inhibition, actives largely listed as inhibitors; actives 0.23% (n = 390,000); AID 743255, 2014; also: potency is read from the fitted curve at half-maximal effect; nearly all actives have a fitted effect of over 60% in size
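In this screen, compounds sit with the deubiquitinase complex (1nM) for 15 min at room temperature before Ub-Rho is added at 150nM final. Fluorescence rise is then followed for 6 reads every 60 seconds.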
USP2a inh = qHTS Assay for Inhibitors of Ubiquitin-specific Protease USP2a Using CHOP2 as the Reporter; USP2 core, Ub-CHOP2 coupled fluorogenic reporter, 485/531; Potency, µM (series often up to 38.3 µM), inactives show top-dose activity change, negative = inhibition, most hits filed as inhibitors; actives 0.01% (n = 330,000); AID 463254, 2010;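 also: potency is read from the fitted curve at half-maximal effect; plate controls were DMSO wells for no effect and full inhibition by NEM control for full effect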
Target sequence (O75604 whole entry, looked up): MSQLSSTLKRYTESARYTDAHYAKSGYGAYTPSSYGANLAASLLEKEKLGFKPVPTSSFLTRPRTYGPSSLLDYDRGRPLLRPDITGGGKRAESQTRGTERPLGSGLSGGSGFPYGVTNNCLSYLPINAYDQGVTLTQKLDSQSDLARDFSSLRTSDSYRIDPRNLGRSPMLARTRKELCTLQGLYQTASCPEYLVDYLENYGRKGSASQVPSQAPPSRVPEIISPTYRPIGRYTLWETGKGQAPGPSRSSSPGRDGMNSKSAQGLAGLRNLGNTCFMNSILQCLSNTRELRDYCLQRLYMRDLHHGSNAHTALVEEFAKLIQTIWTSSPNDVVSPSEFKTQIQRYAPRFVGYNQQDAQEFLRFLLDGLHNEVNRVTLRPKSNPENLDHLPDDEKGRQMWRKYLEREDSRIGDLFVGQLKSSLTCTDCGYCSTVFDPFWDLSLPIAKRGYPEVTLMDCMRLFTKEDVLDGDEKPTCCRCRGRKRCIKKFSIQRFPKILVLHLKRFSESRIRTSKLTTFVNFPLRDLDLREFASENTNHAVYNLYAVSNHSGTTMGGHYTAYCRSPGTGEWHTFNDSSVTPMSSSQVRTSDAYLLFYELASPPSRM
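Deubiquitinase activity read as fluorescence (485/531 nm) after Ub-CHOP2 cleavage activates the enterokinase reporter on its substrate; USP2 core 10nM, Ub-CHOP2 and substrate 25nM each, 30min compound preincubation then 60min RT; data normalized to NEM, curves fitted.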
Eya2 phos inh = qHTS Assay for Inhibitors of the Phosphatase Activity of Eya2; Protein phosphatase EYA2 (Homo sapiens), O00167; AID 488837, 2010; Potency, µM (highest dose often 76.9 µM), for the others: at the highest dose activity, negative = inhibition, hits mostly inhibitors; recombinant Eya2, OMFP fluorescence dephosphorylation (OMFP is methylfluorescein phosphate); actives 0.006% (n = 330,000); also: potency is read from the fitted curve at half-maximal effect
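Eya2 protein (added as 0.2 uM solution) was preincubated with compound for 10 min at ambient temperature in 50 mM HEPES pH 7.5, 50 mM NaCl, 5 uM MgCl2, 0.05% BSA, 1 mM DTT. OMFP (added at 50 uM) then reacted 10 min; fluorescence read at 485/525 nm.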
An asterisk follows results filed as active; i = inactive; u = inconclusive; x = no result given. Hits are enriched below; roughly 0.71% of the tested compounds scored in any of these assays. Unless noted, calls follow the shape of the dose curve; as a rule, active = well fitted curve in the direction sought with a large enough effect; inconclusive = small, poorly fitted or top-dose-only effect, or another doubt; inactive = no such curve, though single readings can be large; an effect the other way counts as inactive or inconclusive. Unless noted, % is scaled to controls: 0 for no effect and ±100 for the full control effect.

SMILES | Coupling enz | PI4K2A inh | GALK inh | USP1-UAF1 inh | USP2a inh | Eya2 phos inh
COc1ccccc1N1C(=O)NC(=O)/C(=C/c2ccc([N+](=O)[O-])s2)C1=O | -13 | -11 | x | 32µM* | 2% | 4%
CC(C)[C@@]1(NC(=O)[C@@H]2C=C3c4cccc5[nH]cc(c45)C[C@H]3N(C)C2)O[C@@]2(O)[C@@H]3CCCN3C(=O)[C@H](Cc3ccccc3)N2C1=O | -40* | x | x | x | 17% | 12%
CN(N=O)c1ccc(O)c(O)c1 | x | -57* | x | x | x | 7%
COc1cccc(N2C(=O)NC(=O)/C(=C/c3ccc([N+](=O)[O-])s3)C2=O)c1 | -10 | -21 | 0% | u | 0% | 6%
CC[n+]1c(-c2ccccc2)c2cc(N)ccc2c2ccc(N)cc21 | -44* | u | x | u | x | x
CC(=O)/C=C/c1ccccc1 | x | 1 | x | -16% | 1% | 8%
O=C1OC(CCN2CCCCC2)OC1(c1ccccc1)c1ccccc1 (centres undefined) | x | -3 | x | x | x | x
NC(=O)CI | x | -54* | x | x | x | -1%
C=CCN1CC[C@]23CCCC[C@H]2[C@H]1Cc1ccc(O)cc13 | x | 1 | x | x | x | x
COC(=O)C1C(O)C(C)C(O)C(C)/C=C\C=C(/C)C(=O)Nc2c(C)c(OC(C)=O)c3c(c2O)C(=O)C(C)=C2OCOC(=C23)/C(C)=C/C(C)(O)C(O)C(C)C1O (centres undefined) | -30* | -8 | 3% | u | 2% | u
Cc1ccc(NC(=O)Nc2cc3c(cc2N2CCCCC2)n(C)c(=O)n3C)cc1Cl | x | -3 | x | u | x | x
ClCCN(CCCl)c1ccc(C=NNc2ncccn2)cc1 | x | -3 | x | u | x | x
CCC(C)C(C)(COC(N)=O)COC(N)=O (centres undefined) | x | 5 | x | x | x | x
Cc1cc(O)c2c(c1)C(=O)C13C(=C2O)C(=O)[C@H]2[C@@H](O)[C@@H]1[C@H]1[C@H](O)[C@@H]3C(=O)C3=C(O)c4c(O)cc(C)cc4C(=O)C312 (some centres undefined) | x | -75* | x | -25% | 1% | -10%
COc1cc2c(cc1OC)-c1c(O)c(OC)cc3c1[C@H](C2)N(C)CC3 | -26 | x | x | x | x | x
CC(C)[C@@]1(NC(=O)[C@@H]2C[C@@H]3c4cccc5[nH]cc(c45)C[C@H]3N(C)C2)O[C@@]2(O)[C@@H]3CCCN3C(=O)[C@H](Cc3ccccc3)N2C1=O | -28 | -5 | 5% | -25% | -24% | -9%
CN1CCN(c2ccc([N+](=O)[O-])c(NCC3CCCO3)c2)CC1 (centres undefined) | -31* | 10 | 0% | -6% | 1% | 0%
C[C@]12Cc3cn[nH]c3C[C@@H]1CC[C@@H]1[C@@H]2CC[C@@]2(C)[C@H]1CC[C@]2(C)O | x | 2 | x | x | x | x
CCOC(=O)Cn1cc([N+](=O)[O-])nc1[N+](=O)[O-] | -39* | 7 | -2% | -23% | -9% | -7%
CN(C)c1ccc(/C=C/c2cc[n+](C)c3ccccc23)cc1 | -42* | u | 1% | -26% | -2% | 1%
Nc1c(C(=O)NCc2ccco2)c2nc3ccccc3nc2n1Cc1ccccc1 | -28 | -6 | x | -17% | 0% | -18%
CCOC(=O)c1c(NC(=O)c2c(N)n(CCCOC)c3nc4ccccc4nc23)sc2c1CCCC2 | x | -3 | -1% | u | 3% | 3%
CCOC(=O)Cn1cc(C(=O)c2ccccc2F)c2ccccc21 | 0 | -1 | -3% | -21% | 2% | -9%
